This is a sample that favours compounds with a hit; in the whole collection about 4.7% have one here.
MLLE-PAM2 inh: inhibitors of PABP1 MLLE–PAM2 peptide binding, primary screen, biochemical, fluorescence polarization, FITC-PAM2, GST-MLLE | AID 588489, 2011 | Polyadenylate-binding protein 1 (Homo sapiens), P11940 | inhibition, % at 20 µM | 360,000 compounds, 0.36% hits; in the data active means inhibition above about 35%, passing the limit was not always enough;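 further: plate controls were DMSO wells with GST-MLLE for no effect and wells lacking GST-MLLE protein for full effect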
ALR H2O2 inh: inhibitors of human ALR sulfhydryl oxidase, primary screen, biochemical, H2O2 detection, HRP-luminol luminescence, single point. FAD-linked sulfhydryl oxidase ALR (Homo sapiens), P55789. purified ALR, DTT oxidation. inhibition, % (concentration not given with the values). 290,000 compounds, 3.8% hits. AID 485317, 2010;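 active means mean replicate inhibition above about 79%, with every replicate also reaching it, limit read from the data; inconclusive means only one of the two criteria met; inactive means mean below limit and not every replicate reaching it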
Target sequence (P55789 whole entry, looked up): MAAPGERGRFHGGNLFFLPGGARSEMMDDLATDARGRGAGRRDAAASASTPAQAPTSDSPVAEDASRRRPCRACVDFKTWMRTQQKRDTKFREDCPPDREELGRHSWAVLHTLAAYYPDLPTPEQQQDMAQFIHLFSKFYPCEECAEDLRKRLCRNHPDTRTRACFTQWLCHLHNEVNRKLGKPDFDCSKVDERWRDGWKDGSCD
eIF4H FP inh: human eIF4H binding inhibitors, primary screen, translation initiation inhibitor project, biochemical, uHTS, fluorescence polarization; Eukaryotic translation initiation factor 4H (Homo sapiens), Q15056; eIF4H fluorescence polarization binding assay; inhibition, % at 35 µM; 290,000 compounds, 0.94% hits; AID 2012, 2009;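 further: calls also rest on retests at 20 µM and on dose response follow-up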
Efflux pump mplx: inhibitors of Candida efflux pumps in yeast, primary screen, S. cerevisiae, Nile Red, multiplex; S. cerevisiae Candida pump triplex; inhibition, % at 10 µM; 330,000 compounds, 0.44% hits;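 active means plate passing quality check with inhibition over a set limit, or well fluorescence over plate mean plus 4 SD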;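 further: Nile Red retained in pooled yeast measured as flow cytometry median fluorescence; 0% = buffer negative control and 100% = Enniatin B positive control; higher means more Nile Red kept so more efflux inhibition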
UBC9 SUMO inh: inhibitors of in vitro SUMOylation cascade, primary screen, biochemical, HTRF, uHTS; SUMO-conjugating enzyme UBC9 (Homo sapiens), P63279; HTRF SUMOylation assay, SAE1/SAE2 + UBC9; inhibition, % at 35 µM; 290,000 compounds, 0.36% hits; AID 2006, 2009; in the data active means inhibition above about 50%, passing the limit was not always enough; inconclusive means no clear call, values can overlap the other calls
Target sequence (P63279 whole entry, looked up): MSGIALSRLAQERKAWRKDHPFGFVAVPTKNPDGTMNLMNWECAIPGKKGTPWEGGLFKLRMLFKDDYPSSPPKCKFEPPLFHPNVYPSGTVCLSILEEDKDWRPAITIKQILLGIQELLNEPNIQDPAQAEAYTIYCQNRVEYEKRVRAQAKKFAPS
PABP FP inh: PABP poly(A) RNA binding inhibitors, primary screen, biochemical, fluorescence polarization, uHTS; Polyadenylate-binding protein 1 (Homo sapiens), P11940; inhibition, % at 35 µM; 290,000 compounds, 1% hits;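 further: calls also rest on retests at 20 µM and on dose response follow-up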
Numbers without * were called inactive. Unless noted, how the calls were made is not given here.

O=C(c1oc2ccccc2c1CSCc1ccccc1)N1CCN(c2ncccn2)CC1 was read as MLLE-PAM2 inh 68.7*, ALR H2O2 inh -8.6, eIF4H FP inh 16.1, Efflux pump mplx 0.2, UBC9 SUMO inh -8.6 and PABP FP inh 1.2.
For Cc1ccc([C@H]2C[C@H](O)[C@@H](n3cc(-c4ccc(F)cc4)nn3)CN2CC2CCCCC2)cc1 the results were MLLE-PAM2 inh 8.4.
For CN(C)C(CNC(=O)c1ccccc1OCc1ccc(Cl)cc1)c1ccco1 (stereo unspecified) the results were MLLE-PAM2 inh 8.9, ALR H2O2 inh 7.0 and Efflux pump mplx 0.1.
CN(Cc1nccn1C)C(=O)C1CCC(=O)N(CCc2ccc(Cl)cc2)C1 (stereo unspecified) was read as MLLE-PAM2 inh 11.6, ALR H2O2 inh -1.8, eIF4H FP inh -1.5, Efflux pump mplx -0.1, UBC9 SUMO inh 2.0 and PABP FP inh -9.1.
Screening O=C1CC(N2CCN(c3ccc(O)cc3)CC2)C(=O)N1c1ccc2c(c1)OCO2 (stereo unspecified) returned MLLE-PAM2 inh 4.3, ALR H2O2 inh 98.7*, eIF4H FP inh -13.1, Efflux pump mplx -0.1, UBC9 SUMO inh 16.0 and PABP FP inh 0.7.
`O=C(NCC(c1cccnc1)N1CCOCC1)c1ccco1` (stereo unspecified) gave MLLE-PAM2 inh 8.9, ALR H2O2 inh -2.8, eIF4H FP inh 5.8, Efflux pump mplx 0.1, UBC9 SUMO inh -7.6 and PABP FP inh -2.8.
For Cc1ccccc1S(=O)(=O)N1C[C@H]2CON(C)[C@H]2C[C@H]1c1cccc(Oc2ccccc2)c1 the results were MLLE-PAM2 inh -7.8.
Screening CCOC(=O)c1ccc(N(CCC2CO2)S(=O)(=O)c2ccc(C)cc2)cc1 (stereo unspecified) returned MLLE-PAM2 inh 7.2.
CSc1nc(-c2ccc(Cl)cc2Cl)[nH]c(=O)c1C#N was read as MLLE-PAM2 inh 2.9, ALR H2O2 inh 96.4*, eIF4H FP inh 0.6, Efflux pump mplx -0.4, UBC9 SUMO inh 4.3 and PABP FP inh -2.1.
Screening CCC(CC)CN1CCC(CN2C(=S)NC[C@@H]2CC(C)C)CC1 returned MLLE-PAM2 inh -36.4.
`CN(Cc1ccccc1)c1nnc(N)s1` gave MLLE-PAM2 inh -3.6, ALR H2O2 inh inconclusive, eIF4H FP inh 4.1, Efflux pump mplx 0.2, UBC9 SUMO inh 3.6 and PABP FP inh -12.2.
Screening CCCCCCn1c(COc2ccccc2F)nnc1SCC(=O)NC1CCS(=O)(=O)C1 (stereo unspecified) returned MLLE-PAM2 inh -15.4.
For CSc1ccc(C2Nc3cccc4cccc(c34)N2)cc1 the results were MLLE-PAM2 inh 0.2, ALR H2O2 inh -14.2, eIF4H FP inh 90.3*, Efflux pump mplx 0.2, UBC9 SUMO inh 32.6 and PABP FP inh 25.6*.
Screening CCOn1c(=O)c(-c2cc3ccccc3o2)[n+]([O-])c2ccccc21 returned MLLE-PAM2 inh -5.8, ALR H2O2 inh 92.6*, eIF4H FP inh 45.3, Efflux pump mplx 0.0, UBC9 SUMO inh 4.2 and PABP FP inh 35.0.
Cc1cccc(C(=O)Nc2ccc(C(=O)c3ccncc3)cc2)c1 was read as MLLE-PAM2 inh -1.5.
For COc1ccc(NC(=O)CSc2nc3[nH]ncc3c(=O)n2-c2ccccc2OC)cc1OC the results were MLLE-PAM2 inh -2.4, ALR H2O2 inh -16.0, eIF4H FP inh -0.3, Efflux pump mplx 0.2, UBC9 SUMO inh 7.1 and PABP FP inh -4.9.
For O=C(CSc1n[nH]c(-c2ccccc2Br)n1)NCCN1C(=O)CSC1=O the results were MLLE-PAM2 inh -1.6, ALR H2O2 inh -0.9, eIF4H FP inh active, Efflux pump mplx 0.0, UBC9 SUMO inh 4.1 and PABP FP inh 119.8.
COCCCn1c(SCC(=O)OC2CCCCC2)nnc1-c1ccco1 was read as MLLE-PAM2 inh -3.7, ALR H2O2 inh -0.4, eIF4H FP inh 15.7, Efflux pump mplx -0.1, UBC9 SUMO inh -7.7 and PABP FP inh 6.9.
`O=C(O)c1cccc(-n2cccc2/C=C2/NC(=O)N(c3ccc(Cl)cc3)C2=O)c1` gave MLLE-PAM2 inh -5.9, eIF4H FP inh inconclusive, UBC9 SUMO inh 90.0* and PABP FP inh inconclusive.
Screening Cc1ccc2nc(SCC(=O)Nc3ccc4c(c3)OCCO4)nc(=O)n2c1 returned MLLE-PAM2 inh 25.8, ALR H2O2 inh 98.3* and Efflux pump mplx 0.0.
Screening COc1cccc(NC(=O)c2ccc(-c3ccc([N+](=O)[O-])cc3)o2)c1 returned MLLE-PAM2 inh 16.9, ALR H2O2 inh -6.2, eIF4H FP inh 55.4, Efflux pump mplx -0.1, UBC9 SUMO inh 18.4 and PABP FP inh 35.7*.
For Cc1nnc(SCC(=O)Nc2sc3c(c2C#N)CCCC3)[nH]c1=O the results were MLLE-PAM2 inh 24.2, ALR H2O2 inh 97.8*, eIF4H FP inh 5.5, Efflux pump mplx 0.1, UBC9 SUMO inh 9.0 and PABP FP inh 1.2.
`CCC(=O)Nc1ccccc1Sc1ncnc2scc(-c3ccccc3)c12` gave MLLE-PAM2 inh -0.4, ALR H2O2 inh -12.6, eIF4H FP inh -5.8, Efflux pump mplx 0.1, UBC9 SUMO inh 0.7 and PABP FP inh -4.1.
Screening Cc1cc(Cl)c2oc(C(=O)N3CCCCC3CCN3CCCC3=O)c(C)c2c1 (stereo unspecified) returned MLLE-PAM2 inh -3.2, ALR H2O2 inh 3.5, eIF4H FP inh 6.3, Efflux pump mplx -0.7, UBC9 SUMO inh 2.5 and PABP FP inh 0.4.
`C/C(Cl)=C\Cn1c(O)c(N=NC(N)=S)c2cc(Br)ccc21` gave MLLE-PAM2 inh 43.6*, eIF4H FP inh 12.9, Efflux pump mplx -0.3, UBC9 SUMO inh -20.7 and PABP FP inh 2.8.
COc1ccc2cc(/C=N/NC(=O)CSCc3ccc([N+](=O)[O-])cc3)c(Cl)nc2c1 was read as MLLE-PAM2 inh -12.6, ALR H2O2 inh 99.1*, eIF4H FP inh 12.6, Efflux pump mplx 0.0, UBC9 SUMO inh -6.1 and PABP FP inh 10.9.
NC(=O)c1ccc(-c2nnc(Nc3ccc(S(N)(=O)=O)cc3)c3ccccc23)cc1 was read as MLLE-PAM2 inh 3.0, ALR H2O2 inh -2.6, eIF4H FP inh -10.6, Efflux pump mplx 0.2, UBC9 SUMO inh 28.2 and PABP FP inh 0.6.
For COc1ccc(-n2cccc2/C=C2\C(=N)N3N=C(c4ccco4)SC3=NC2=O)cc1 the results were MLLE-PAM2 inh -19.9, ALR H2O2 inh 2.9, eIF4H FP inh 44.3, Efflux pump mplx -0.1, UBC9 SUMO inh 87.8* and PABP FP inh -12.7.
Screening Cc1cc(Oc2ccc(N)cn2)cc(C)c1Cl returned MLLE-PAM2 inh -2.8, ALR H2O2 inh 7.8, eIF4H FP inh inconclusive, Efflux pump mplx 0.1, UBC9 SUMO inh 14.1 and PABP FP inh inconclusive.

High-throughput results (PubChem)
